According to PubChem BioAssay (NCI):
This is part of a sample that, as a whole, favours compounds with a hit. Of some 79,000 tested, about 15% had one in any assay. Active and inactive are the calls of the source. Cut-off read from the data, not from the text of the source: active = growth inhibition above about 70%; inactive = the rest.

Key:
[1] = NCI Yeast Anticancer Drug Screen. Data for the rad50 strain (AID 155);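 note: 0% = growth of vehicle-only cultures of the same strain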; conditions: S. cerevisiae rad50 strain growth inhibition; at 50.0 µM; stronger effect = higher value
Method in brief: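 Inhibition values express reduced yeast growth in compound-treated cultures relative to vehicle-treated controls.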

[2] = NCI Yeast Anticancer Drug Screen. Data for the mec2-1 strain (AID 157); conditions: S. cerevisiae mec2-1 strain, at 50.0 µM, stronger effect = higher value
Method in brief: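 mec2-1 yeast strain, carrying an alteration in DNA damage repair or cell cycle control, was exposed to compounds; growth inhibition was measured relative to vehicle-treated controls.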

[3] = NCI Yeast Anticancer Drug Screen. Data for the sgs1 mgt1 strain (AID 161);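 note: 0% = growth of cultures given vehicle only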; conditions: S. cerevisiae sgs1 mgt1 strain, at 50.0 µM, stronger effect = higher value
Method in brief: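 Yeast cells carrying a defined DNA-repair defect were exposed to test compounds. Growth inhibition was measured relative to vehicle-treated controls.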

[4] = NCI Yeast Anticancer Drug Screen. Data for the cln2 rad14 strain (AID 165);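 note: 0% = growth equal to vehicle treated cultures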; conditions: S. cerevisiae cln2 rad14 strain, at 50.0 µM, stronger effect = higher value
Method in brief: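 Yeast carrying cln2 and rad14 alterations (cell cycle control and DNA damage repair) were exposed to compounds. Growth inhibition was measured against vehicle-treated controls.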

[5] = NCI Yeast Anticancer Drug Screen. Data for the bub3 strain (AID 167); conditions: S. cerevisiae bub3 mutant strain, at 50.0 µM, stronger effect = higher value
Method in brief: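 Steps: expose the mutant yeast strain to compound; grow alongside vehicle-treated cultures; measure growth; express inhibition against the vehicle cultures.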

[6] = NCI Yeast Anticancer Drug Screen. Data for the mlh1 rad18 strain (AID 175); conditions: S. cerevisiae mlh1 rad18 strain growth inhibition; at 50.0 µM; stronger effect = higher value
Method in brief: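 Growth inhibition of the yeast strain was measured after compound exposure and expressed relative to vehicle-treated controls. The strain carries defined defects in DNA damage repair.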

Measured: growth inhibition

Cc1ccc2c(c1)nc(-c1ccccn1)n2CCc1ccncc1
inactive: [1] 62.5% | [2] 34.1% | [6] 53.8%
active: [3] 77% | [4] 90.3% | [5] 92.7%

CCOC(=O)C1=C(C)N(NC(N)=O)C(C)(O)C12CCOC2=O (stereo unspecified)
inactive: [1] 32% | [2] 0% | [3] -10.8% | [4] 13.1% | [5] 3.2% | [6] 39%

COc1nc2ccccc2nc1OC
inactive: [1] -14.1% | [2] -8.75% | [3] -5.5% | [4] -14.8% | [5] 4.45% | [6] 4%

Cc1cc(C)c2[nH]c(=O)c(Br)c(C)c2c1
inactive: [1] 29.8% | [2] 11.8% | [3] 34.2% | [4] 22.1% | [5] 3.85% | [6] 19.4%

COC(=O)[C@H]1N[C@@H](C(=O)OC)C23CCC[C@H]2CC[C@]1(C(OC)OC)C3
inactive: [1] -3.5% | [2] 2.25% | [3] 14.4% | [4] -3.8% | [5] -0.65% | [6] -16.1%

Cn1cc(C(C)(c2ccccc2)c2cn(C)c3ccccc23)c2ccccc21
inactive: [1] -13.8% | [2] -6% | [3] -4.25% | [4] -24.2% | [5] -5.6% | [6] -11%

CN(C)c1nc(N(C)C)n2c(-c3ccccc3[N+](=O)[O-])nnc2n1
inactive: [1] 48.3% | [2] 18.4% | [3] 22% | [4] 23.4% | [5] 13.3% | [6] 33.4%

CCCCSc1nc2ccc(N=Cc3ccccc3O)cc2s1
inactive: [1] -19.6% | [2] -11.2% | [3] -4.45% | [4] -17.7% | [5] -5.75% | [6] -22.4%

N#CCCCNc1ccccc1
inactive: [1] -19.1% | [2] -15% | [3] -28.4% | [4] -4.9% | [5] -8.6% | [6] -20.6%

CC(=O)O.Cl.NC1C([O-])OC(CO)C(O)C1O.O=C1OC(C(O)CO)C([O-])=C1[OH2+].[Cu+2] (stereo unspecified)
inactive: [1] 21.3% | [2] 8.3% | [3] -9.6% | [4] 5.95% | [5] 5.05% | [6] 17.2%

CC1CC(=O)NC(=O)C1
inactive: [1] -7.25% | [2] -4.1% | [3] -18.8% | [4] -13% | [5] 6.3% | [6] -22.7%

Nc1nnc2nc(C(C(=O)c3cccc(O)c3)c3nc4nnc(N)n4[nH]c3=O)c(=O)[nH]n12
inactive: [1] 8.65% | [2] 0% | [3] -7.05% | [4] 4.7% | [5] 1.2% | [6] 1.05%

Cc1ccc(S(=O)(=O)OCC2CC=CCC2COC(=O)c2ccc([N+](=O)[O-])cc2)cc1 (stereo unspecified)
inactive: [1] 33.5% | [2] -5.55% | [3] 12.1% | [4] 15.1% | [5] 6.6% | [6] 6.4%

CCCCCCC(c1c(O)cc(C)[nH]c1=O)c1c(O)cc(C)[nH]c1=O
inactive: [1] -6.55% | [2] -8.5% | [3] 9.55% | [4] -8.4% | [5] -12.8% | [6] -11.9%

Cc1ccc(NC(=O)c2ccccc2)cc1
inactive: [1] 3.75% | [2] 4.7% | [3] -2.55% | [4] -16% | [5] 2.05% | [6] -0.3%

CSC(=S)c1ccc(NSc2ccccc2[N+](=O)[O-])cc1
inactive: [1] 7.6% | [2] 23.6% | [3] 46.8% | [4] 14% | [5] 20.4% | [6] 33.8%

CN1C/C(=C\c2ccc(C(=O)O)cc2)C(=O)/C(=C/c2ccc(C(=O)O)cc2)C1
inactive: [1] 33.3% | [2] 5.35% | [3] 28.1% | [4] 20.9% | [5] -5% | [6] 19.7%

CC(C)N(C)c1ncnc2c1cnn2C
inactive: [1] -1.55% | [2] -2.85% | [3] -3.95% | [4] -14.8% | [5] 1.75% | [6] -14%

CCOC(=O)Cn1nnnc1N
inactive: [1] -3.4% | [2] 23.6% | [3] -5.2% | [4] -21.9% | [5] -13.8% | [6] 30.6%

CC(=O)CC(=O)NC(C)c1ccccc1 (stereo unspecified)
inactive: [1] -4.05% | [2] -12.8% | [3] -4.65% | [4] -18.5% | [5] -7.3% | [6] 3.2%

CCOC(O)C(F)(F)C(F)(F)C(F)(F)F (stereo unspecified)
inactive: [1] 9.05% | [2] -32.2% | [3] 3.5% | [4] 20.9% | [5] -7.95% | [6] 20.1%
